Screening results (PubChem)
DT40 TDP1 CPT – qHTS for Inhibitors of human tyrosyl-DNA phosphodiesterase 1 (TDP1): qHTS in cells in presence of CPT. AID 686979, 2013. Potency, µM (series often up to 46.2 µM), inactives show top-dose activity change, negative = growth inhibition, most hits filed as inhibitors. chicken DT40 Tdp1-/-;hTDP1 cells + 20 nM CPT, ATP luminescence, 48 h. 420,000 compounds, 12% hits; further: potency means the concentration at half of the fitted maximal effect; on the % scale 0 is the no-effect control and ±100 the full control effect; nearly all actives have a fitted effect of over 55% in size
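Chicken DT40 Tdp1-/- cells complemented with human TDP1, 400 cells/well, exposed to compounds plus 20 nM camptothecin for at least 48 h at 37 C; viability read as ATP content by CellTiter-Glo luminescence.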
DT40 TDP1 no CPT – qHTS for Inhibitors of human tyrosyl-DNA phosphodiesterase 1 (TDP1): qHTS in cells in absence of CPT | 420,000 compounds, 15% hits | Potency, µM (titrated, usually from 46.2 µM), inactives show at the highest dose activity change, negative = growth inhibition, actives largely listed as inhibitors | AID 686978, 2013 | DT40 Tdp1-/- hTDP1 cells, no CPT, ATP luminescence, 48 h; further: potency means the concentration at half of the fitted maximal effect; on the % scale 0 is the no-effect control and ±100 the full control effect; nearly all actives have a fitted effect of over 55% in size
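Luminescent ATP content (CellTiter-Glo) served as the growth readout. Knockout chicken DT40 cells expressing human TDP1 were exposed to compounds without camptothecin for a minimum 48 hr at 37 °C.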
IL1B secr inh – qHTS for Inhibitors of Inflammasome Signaling: IL-1-beta AlphaLISA Primary Screen; THP-1 LPS/ATP IL-1B secretion, AlphaLISA, 16 h; active compounds read low; activity change, % at 57.5 µM; 360,000 compounds, 4.7% hits; in the data active means activity change below about -50%; inconclusive means mostly about -30% to -49%; further: on the % scale 0 is the no-effect control and ±100 the full control effect
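THP-1 cells pretreated 1 hr with compounds (up to 57.5 uM final), then stimulated with LPS (250 ng/mL final) plus ATP (1.25 mM final); secreted IL-1B measured by AlphaLISA after 16 hr, decreased signal indicating inhibition.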
HepG2 viability – qHTS for Inhibitors of TGF-b: Cytotox Counterscreen | HepG2 CAGA-GFP viability, ATP luminescence, 18 h | Potency, µM (top dose mostly 46.1 µM), for inactives: at the highest dose activity change, negative = cytotoxicity, hits mostly cytotoxic | 410,000 compounds, 0.76% hits; further: potency means the concentration at half of the fitted maximal effect
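HepG2 CAGA-GFP cells (1000/well, DMEM with 1% FBS) received compound, then TGF-beta at 500 pg/mL final, and were incubated 18 hours at 37 degrees C. Viability was read by CellTiter-Glo luminescence. Media-only wells were set as complete cell-killing and DMSO as no toxicity.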
TGFb SMAD3 inh – qHTS for Inhibitors of TGF-b; HepG2 CAGA-GFP TGF-b/SMAD3 reporter, GFP fluorescence, 18 h; TGF-beta stimulated, 500 pg/mL final; Potency, µM (top dose mostly 46.1 µM), inactives show at the top dose activity, negative = inhibition, most hits filed as inhibitors; 410,000 compounds, 1.2% hits; further: potency means the concentration at half of the fitted maximal effect; on the % scale 0 is the no-effect control and ±100 the full control effect; nearly all actives have a fitted effect of over 65% in size
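Inhibition was scored as loss of TGF-beta-induced (500 pg/mL final, 18 hours, 37 degrees C) GFP in HEPG2 cells carrying a CAGA-GFP reporter, in DMEM with 1% FBS. Well GFP was summed per cell; Activity was normalised to unstimulated and stimulated DMSO wells, then concentration-response fitting.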
TDP1 block – qHTS Assay for Inhibitors of Tyrosyl-DNA Phosphodiesterase (TDP1); recombinant TDP1, AlphaScreen DNA substrate cleavage; Potency, µM (doses to about 130 µM), inactives show at the top dose activity change, negative = inhibition, usual class: inhibitors; 350,000 compounds, 0.28% hits; AID 485290, 2010; further: potency means the concentration at half of the fitted maximal effect; on the % scale 0 is the no-effect control and ±100 the full control effect; nearly all actives have a fitted effect of over 40% in size
Target sequence (Q9NUW8 whole entry, looked up): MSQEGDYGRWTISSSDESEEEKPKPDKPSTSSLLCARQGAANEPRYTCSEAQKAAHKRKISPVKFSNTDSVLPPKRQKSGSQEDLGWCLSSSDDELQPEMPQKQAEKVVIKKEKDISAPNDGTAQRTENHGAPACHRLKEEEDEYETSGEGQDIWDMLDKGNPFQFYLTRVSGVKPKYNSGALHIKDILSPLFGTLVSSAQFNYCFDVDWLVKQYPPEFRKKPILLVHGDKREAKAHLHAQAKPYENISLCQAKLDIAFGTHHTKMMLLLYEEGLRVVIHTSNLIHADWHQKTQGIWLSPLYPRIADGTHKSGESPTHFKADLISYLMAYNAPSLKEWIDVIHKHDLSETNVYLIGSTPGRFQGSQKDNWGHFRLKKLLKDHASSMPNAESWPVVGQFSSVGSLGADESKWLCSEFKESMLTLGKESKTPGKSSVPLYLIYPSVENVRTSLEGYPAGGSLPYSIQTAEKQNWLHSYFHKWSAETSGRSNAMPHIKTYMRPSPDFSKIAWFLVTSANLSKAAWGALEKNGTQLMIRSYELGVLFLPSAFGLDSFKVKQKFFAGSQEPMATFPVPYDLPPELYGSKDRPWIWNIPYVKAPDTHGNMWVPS
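AlphaScreen read-out: signal falls as enzyme removes the 3' tyrosine-FITC from a 5'-biotinylated DNA oligo (15 nM, 5 min, RT). Enzyme was E. coli-made recombinant Tdp1 at 1 nM, exposed to compound for 15 min beforehand; beads 10 ug/ml, 10 min.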
An asterisk follows results filed as active; ? = inconclusive; . = not tested or not shown; [ ] = dose if it differs, or a comment. In the library only some 18% were active in any assay of this set; here they are far more common. Unless noted, the call rests on the fitted dose curve; in most records, active means well fitted curve in the direction sought with a large enough effect; inconclusive means small, poorly fitted or top-dose-only effect, or another doubt; inactive means no such curve, though single readings can be large; an effect the other way counts as inactive or inconclusive.

SMILES	DT40 TDP1 CPT	DT40 TDP1 no CPT	IL1B secr inh	HepG2 viability	TGFb SMAD3 inh	TDP1 block
CCOC(=O)N1CCN(c2nc(-c3ccccc3)c3ccccc3n2)CC1	-25.7%	25.9µM*	-5.0	-9.2%	-14.0%	.
COC(=O)Nc1ccc(S(=O)(=O)NC2CCS(=O)(=O)C2)cc1 (stereo not given)	-5.8%	-17.1%	23.8	4.8%	-19.2%	.
C=CC[C@@H](CC(=O)N(CCO)Cc1ccccc1)C(=O)N[C@H](COC(=O)[C@@H](CC=C)Cc1ccc(F)cc1)Cc1ccccc1	?	23.1µM*	-63.5*	-13.1%	?	1.0%
CC(c1ccccc1)N1CCn2c(nc3cc(NS(C)(=O)=O)ccc32)C1 (stereo not given)	0.8%	?	103.0	-10.9%	-16.4%	5.1%
CCCCNc1nc2c(c(=O)n(C)c(=O)n2C)n1CC(O)COc1ccccc1C (stereo not given)	20.6µM*	18.4µM*	.	-7.8%	?	.
Nc1nc(CN2CCN(c3ccccn3)CC2)nc(Nc2ccc(Cl)cc2)n1	?	6.51µM*	-22.4	-38.5%	-18.9%	5.7%
COc1ccc2nc(N(CCN(C)C)C(=O)c3ccc4c(c3)OCCO4)sc2c1	6.3%	8.3%	-10.1	-14.9%	-16.7%	6.1%
O=C1[C@H]2[C@@H](c3ccc(Cl)cc3)N3C(=O)N(c4cccc(F)c4)C(=O)[C@@]3(Cc3ccc(Cl)cc3)[C@H]2C(=O)N1C1CCCCC1	?	16.4µM*	4.2	-14.8%	-1.7%	.
CCCn1c(C(O)c2cc(OC)c(OC)c(OC)c2)nc2ccccc21 (stereo not given)	?	20.6µM*	45.3	0.6%	-9.4%	0.7%
CCOC(=O)[C@]12Cc3c(cc(OC)c(OC)c3OC)[C@H]1N(C1CCCCC1)C(=O)c1cc(OC)ccc12	9.2µM*	9.2µM*	-118.4*	.	.	.
CCOP(=O)(OCC)c1nc(-c2cccc([N+](=O)[O-])c2)oc1N1CCCCC1	?	20.6µM*	0.0	-0.6%	-19.6%	0.0%
COc1ccc(/C=N/NC(=O)c2ccncc2)c(OC)c1	7.3%	8.2%	30.4	-7.3%	-11.0%	.
Nc1ccc(S(=O)(=O)NCC(=O)OC2CCOC2=O)cc1[N+](=O)[O-] (stereo not given)	-9.3%	-4.2%	3.7	5.8%	?	25.1µM*
CN(C)S(=O)(=O)c1ccc(N2CCCC2)c(C(=O)Nc2nccs2)c1	2.6%	-0.7%	-12.0	-14.9%	?	1.5%
CN(CCOc1ccc(Cl)cc1)C(=O)c1cccc(S(=O)(=O)N2CCN(Cc3ccccc3)CC2)c1	14.6µM*	20.6µM*	?	-3.9%	?	.
COc1ccc(CNC(=O)c2ccc(N3CCC4(CC3)CC(c3ccc(Cl)cc3)=NO4)c(NC(=O)Cc3ccc(F)cc3)c2)cc1	1.6%	-5.6%	31.7	-11.1%	-11.1%	0.5%
Cc1cccc(CN2C(=O)c3ccccc3Sc3ccc(C(=O)NC4CCCCC4)cc32)c1	-9.1%	?	.	-2.0%	-10.0%	7.8%
CSc1ccc(-c2nnn(CC(=O)Nc3sc4c(c3C#N)CCC(C(C)(C)C)C4)n2)cc1 (stereo not given)	4.3%	-2.6%	.	9.1%	-3.9%	0.6%
O=C(CSc1ccccc1)N1CCCC(N2CCN(c3ccccc3)CC2)C1 (stereo not given)	?	-17.8%	36.2	-17.9%	1.4%	2.6%
COc1ccc(NC(=O)c2ccc(NC3=NC4CS(=O)(=O)CC4S3)cc2)cc1 (stereo not given)	-1.3%	-14.5%	6.3	1.1%	3.1%	.
CCn1cc(C(=O)NCCc2ccccc2)c(=O)c2cc(S(=O)(=O)N3CCCC3)ccc21	?	18.4µM*	-16.5	-18.2%	-5.3%	7.9%
O=C(CN1C(=O)NC2(CCCC2)C1=O)NNC(=O)c1ccc(Br)cc1	-27.6%	-18.7%	14.2	1.3%	-20.0%	-12.4%[0.505 µM]
O=C(Nc1ncc(Cc2cccc(Cl)c2Cl)s1)c1ccc([N+](=O)[O-])cc1	13µM*	16.4µM*	2.5	1.8%	1.2%	7.9%
COc1ccccc1NC(=O)Nc1ccc(NC(=O)c2ccccc2O)cc1	-26.6%	29.1µM*	?	-22.3%	-13.4%	.
O=C(Nc1ccc(O)c(-c2nc3ccccc3o2)c1)c1sc2ccccc2c1Cl	-10.0%	-12.8%	.	-28.1%	0.1%	0.4%[12.3 µM]
SMILES	DT40 TDP1 CPT	DT40 TDP1 no CPT	IL1B secr inh	HepG2 viability	TGFb SMAD3 inh	TDP1 block
CN(c1ccccc1)S(=O)(=O)c1cccc(C(=O)OCC(=O)Nc2ccc3[nH]c(=O)[nH]c3c2)c1	1.3%	-1.2%	24.1	0.0%	-11.6%	.
COc1ccccc1N1CCN(C(=O)CCc2ccc(S(=O)(=O)NCC(C)C)cc2)CC1	?	23.1µM*	0.0	-4.9%	-3.7%	2.0%
O=C(NN=C1C2CC3CC1CC(Cl)(C3)C2)c1ccccn1	-0.2%	0.4%	-10.9	8.3%	11.2%	2.6%
c1nc(SSc2ncc3n[nH]nc3n2)nc2n[nH]nc12	3.9%	-21.0%	.	2.0%	-3.0%	.
COc1cc(OC)c(OC)cc1CN1CCCC(n2cc(C(=O)N3CCCCC3)nn2)C1 (stereo not given)	18.6%[9.04 µM]	-9.2%	.	.	.	.
COc1ccc(CNc2cccc3[nH]c(C(F)(F)F)nc23)cc1	?	?	-70.9*	-25.5%	?	.
CC(C)(C)C1CCc2onc(C(=O)Nc3sc4c(c3C(N)=O)CCCC4)c2C1 (stereo not given)	18.6%	-26.9%	.	2.6%	10.7%	-5.5%
COc1ccc(C(O)c2nc3ccccc3s2)cc1 (stereo not given)	.	.	.	.	.	-2.1%
CCCCn1nnnc1C(c1cc2ccccc2o1)N1CCOCC1 (stereo not given)	2.4%	-21.3%	-7.1	.	.	.
CN1C(=O)CSC1=NC12CC3CC(CC(C3)C1)C2	-19.0%	?	47.4	-28.8%	6.6%	2.5%
N/N=C1\CCCc2nonc21	-2.9%	-9.0%	16.7	3.7%	10.1%	1.2%
Cc1ccc(Cn2ccnc2SCC(=O)Nc2nc3ccccc3s2)cc1	-18.5%	-14.1%	.	-33.0%	11.2µM*	13.2%
CC(=O)N1CC=CC1(CC(C)C)C(=O)O (stereo not given)	.	.	.	.	.	6.9%
O=S1(=O)C2CC3C=CC2(O3)C(OCc2ccc(Cl)c(Cl)c2)C(Cc2ccccc2)N1Cc1ccc(Cl)c(Cl)c1 (stereo not given)	.	.	.	-15.1%	-7.8%	7.4%
Cc1ccc(C)c(CN2C(=O)c3ccccc3S(=O)(=O)c3ccc(C(=O)N4CCN(Cc5ccccc5)CC4)cc32)c1	6.51µM*	6.51µM*	.	-0.8%	?	4.6%
